# Reference: article PMC11066047
# Key:
# [1] = biological target: U3 small nucleolar RNA-associated protein 12 (UniProt Q12220); assay: cross-link between two proteins; cross-linking mass spectrometry
# [2] = biological target: U3 small nucleolar RNA-associated protein 15 (UniProt Q04305); assay: as above
# [3] = biological target: U3 small nucleolar RNA-associated protein 16 (UniProt Q08492); assay: cross-link between two proteins
# [4] = biological target: U3 small nucleolar RNA-associated protein 21 (UniProt Q06078); assay: cross-link between two proteins
# U3 small nucleolar RNA-associated protein 21, sequence (Q06078 whole entry): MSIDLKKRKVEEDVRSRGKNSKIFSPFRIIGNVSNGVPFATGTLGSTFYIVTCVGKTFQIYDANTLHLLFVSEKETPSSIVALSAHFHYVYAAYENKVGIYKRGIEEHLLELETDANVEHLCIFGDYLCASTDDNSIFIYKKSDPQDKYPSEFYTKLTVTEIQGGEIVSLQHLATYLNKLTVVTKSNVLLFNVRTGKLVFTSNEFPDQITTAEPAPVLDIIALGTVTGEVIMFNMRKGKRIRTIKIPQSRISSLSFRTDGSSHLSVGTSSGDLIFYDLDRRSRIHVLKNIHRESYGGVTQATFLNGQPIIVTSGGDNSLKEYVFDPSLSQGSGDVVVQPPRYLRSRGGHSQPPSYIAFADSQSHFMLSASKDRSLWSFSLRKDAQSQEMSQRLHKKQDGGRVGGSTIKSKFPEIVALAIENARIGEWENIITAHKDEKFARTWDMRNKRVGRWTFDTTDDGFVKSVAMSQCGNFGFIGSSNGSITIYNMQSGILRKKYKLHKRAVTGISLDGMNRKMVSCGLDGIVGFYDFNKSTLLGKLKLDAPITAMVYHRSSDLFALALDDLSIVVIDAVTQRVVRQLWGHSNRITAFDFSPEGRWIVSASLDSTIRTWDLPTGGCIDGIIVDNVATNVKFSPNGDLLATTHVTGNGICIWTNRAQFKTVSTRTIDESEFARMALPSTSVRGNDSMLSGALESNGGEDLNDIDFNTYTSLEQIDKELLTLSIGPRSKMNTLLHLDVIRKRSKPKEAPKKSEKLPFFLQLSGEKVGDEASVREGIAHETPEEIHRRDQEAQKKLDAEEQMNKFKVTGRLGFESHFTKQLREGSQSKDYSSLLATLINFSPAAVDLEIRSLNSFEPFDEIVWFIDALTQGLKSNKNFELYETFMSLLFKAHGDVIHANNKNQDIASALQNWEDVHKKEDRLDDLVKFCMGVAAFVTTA
# [5] = biological target: U3 small nucleolar RNA-associated protein 22 (UniProt P53254); assay: cross-link between two proteins
# U3 small nucleolar RNA-associated protein 22, sequence (P53254 whole entry): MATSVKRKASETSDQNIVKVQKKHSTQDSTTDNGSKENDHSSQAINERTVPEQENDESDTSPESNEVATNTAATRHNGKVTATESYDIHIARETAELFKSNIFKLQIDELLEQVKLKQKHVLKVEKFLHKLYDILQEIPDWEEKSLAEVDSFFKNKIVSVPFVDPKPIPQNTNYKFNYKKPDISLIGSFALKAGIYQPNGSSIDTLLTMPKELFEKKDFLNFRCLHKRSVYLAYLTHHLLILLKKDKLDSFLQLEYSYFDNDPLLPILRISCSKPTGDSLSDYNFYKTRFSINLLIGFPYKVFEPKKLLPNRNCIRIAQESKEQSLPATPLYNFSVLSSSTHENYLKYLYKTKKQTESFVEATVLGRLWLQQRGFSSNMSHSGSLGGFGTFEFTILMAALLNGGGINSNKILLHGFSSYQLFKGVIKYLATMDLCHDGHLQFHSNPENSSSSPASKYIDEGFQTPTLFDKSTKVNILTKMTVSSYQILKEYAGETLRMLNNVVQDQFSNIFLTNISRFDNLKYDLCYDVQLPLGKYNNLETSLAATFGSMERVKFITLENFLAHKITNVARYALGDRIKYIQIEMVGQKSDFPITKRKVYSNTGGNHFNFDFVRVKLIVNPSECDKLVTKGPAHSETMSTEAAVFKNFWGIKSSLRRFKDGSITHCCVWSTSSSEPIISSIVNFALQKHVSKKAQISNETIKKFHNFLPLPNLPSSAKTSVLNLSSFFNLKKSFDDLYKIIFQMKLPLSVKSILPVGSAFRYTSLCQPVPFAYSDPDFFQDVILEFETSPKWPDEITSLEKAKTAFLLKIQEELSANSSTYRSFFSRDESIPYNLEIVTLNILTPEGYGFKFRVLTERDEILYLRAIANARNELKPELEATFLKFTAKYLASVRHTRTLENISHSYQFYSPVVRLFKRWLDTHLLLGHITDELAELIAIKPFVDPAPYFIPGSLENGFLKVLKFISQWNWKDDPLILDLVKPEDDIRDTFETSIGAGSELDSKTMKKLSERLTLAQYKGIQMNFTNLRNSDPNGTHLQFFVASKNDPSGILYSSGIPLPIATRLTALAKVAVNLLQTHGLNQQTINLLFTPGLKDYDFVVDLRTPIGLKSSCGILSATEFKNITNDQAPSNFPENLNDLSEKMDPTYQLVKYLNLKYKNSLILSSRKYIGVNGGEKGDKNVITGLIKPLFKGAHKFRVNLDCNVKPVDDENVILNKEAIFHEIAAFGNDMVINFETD
# [6] = biological target: U3 small nucleolar RNA-associated protein MPP10 (UniProt P47083); assay: cross-link between two proteins
# U3 small nucleolar RNA-associated protein MPP10, sequence (P47083 whole entry): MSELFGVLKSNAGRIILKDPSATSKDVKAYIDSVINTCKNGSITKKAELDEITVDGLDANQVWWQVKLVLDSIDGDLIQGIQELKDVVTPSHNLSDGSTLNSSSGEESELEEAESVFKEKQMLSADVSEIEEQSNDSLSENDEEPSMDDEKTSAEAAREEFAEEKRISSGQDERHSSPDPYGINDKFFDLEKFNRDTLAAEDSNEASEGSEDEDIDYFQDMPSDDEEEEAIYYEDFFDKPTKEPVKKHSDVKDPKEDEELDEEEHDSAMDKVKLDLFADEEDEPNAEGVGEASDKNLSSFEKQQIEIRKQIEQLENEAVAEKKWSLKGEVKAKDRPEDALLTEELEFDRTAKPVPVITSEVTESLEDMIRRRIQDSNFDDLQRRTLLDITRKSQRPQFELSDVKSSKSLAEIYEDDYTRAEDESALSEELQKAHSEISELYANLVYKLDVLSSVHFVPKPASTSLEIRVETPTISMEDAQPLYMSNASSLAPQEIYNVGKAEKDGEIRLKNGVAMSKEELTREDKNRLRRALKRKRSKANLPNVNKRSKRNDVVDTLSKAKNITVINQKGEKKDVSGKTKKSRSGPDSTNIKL
# [7] = biological target: Ubiquitin-like protein MDY2 (UniProt Q12285); assay: cross-link between two proteins; cross-linking mass spectrometry
# Ubiquitin-like protein MDY2, sequence (Q12285 whole entry): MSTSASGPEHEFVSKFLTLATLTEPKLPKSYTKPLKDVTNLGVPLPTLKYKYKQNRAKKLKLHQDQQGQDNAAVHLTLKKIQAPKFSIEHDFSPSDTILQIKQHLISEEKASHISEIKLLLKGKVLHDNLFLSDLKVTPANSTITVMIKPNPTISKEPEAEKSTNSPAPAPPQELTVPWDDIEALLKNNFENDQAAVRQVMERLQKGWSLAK
# [8] = biological target: rRNA-processing protein FCF2 (UniProt Q12035); assay: cross-link between two proteins
# rRNA-processing protein FCF2, sequence (Q12035 whole entry): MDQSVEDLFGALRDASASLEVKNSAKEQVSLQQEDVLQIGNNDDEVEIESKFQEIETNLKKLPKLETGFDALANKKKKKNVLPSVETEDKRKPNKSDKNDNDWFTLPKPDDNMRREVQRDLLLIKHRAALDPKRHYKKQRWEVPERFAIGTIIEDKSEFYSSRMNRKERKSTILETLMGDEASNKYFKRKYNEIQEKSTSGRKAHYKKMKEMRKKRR
# U3 small nucleolar RNA-associated protein 12, sequence (Q12220 whole entry): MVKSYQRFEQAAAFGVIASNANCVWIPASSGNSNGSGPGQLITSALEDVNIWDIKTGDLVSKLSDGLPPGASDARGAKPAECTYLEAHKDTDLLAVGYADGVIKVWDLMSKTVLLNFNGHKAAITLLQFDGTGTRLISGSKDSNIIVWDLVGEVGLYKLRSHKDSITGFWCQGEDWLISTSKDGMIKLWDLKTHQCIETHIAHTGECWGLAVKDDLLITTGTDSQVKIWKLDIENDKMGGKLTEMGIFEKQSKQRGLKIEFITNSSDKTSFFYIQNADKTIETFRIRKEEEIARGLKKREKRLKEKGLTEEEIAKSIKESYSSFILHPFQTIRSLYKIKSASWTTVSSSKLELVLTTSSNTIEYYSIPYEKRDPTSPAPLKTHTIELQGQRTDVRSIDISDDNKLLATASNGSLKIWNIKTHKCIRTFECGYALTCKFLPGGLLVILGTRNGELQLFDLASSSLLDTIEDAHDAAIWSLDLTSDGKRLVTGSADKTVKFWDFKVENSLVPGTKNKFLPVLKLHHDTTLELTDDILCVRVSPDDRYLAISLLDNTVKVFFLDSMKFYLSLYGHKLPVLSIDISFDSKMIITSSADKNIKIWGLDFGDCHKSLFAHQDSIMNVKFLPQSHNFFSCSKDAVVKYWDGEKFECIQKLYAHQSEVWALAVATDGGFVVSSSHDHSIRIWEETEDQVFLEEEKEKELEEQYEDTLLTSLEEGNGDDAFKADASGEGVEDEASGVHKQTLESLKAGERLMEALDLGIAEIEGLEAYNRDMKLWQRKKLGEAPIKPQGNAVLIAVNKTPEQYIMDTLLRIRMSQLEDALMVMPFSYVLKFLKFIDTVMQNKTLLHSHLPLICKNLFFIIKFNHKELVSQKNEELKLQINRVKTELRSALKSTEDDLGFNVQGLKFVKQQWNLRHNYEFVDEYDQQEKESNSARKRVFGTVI
# U3 small nucleolar RNA-associated protein 15, sequence (Q04305 whole entry): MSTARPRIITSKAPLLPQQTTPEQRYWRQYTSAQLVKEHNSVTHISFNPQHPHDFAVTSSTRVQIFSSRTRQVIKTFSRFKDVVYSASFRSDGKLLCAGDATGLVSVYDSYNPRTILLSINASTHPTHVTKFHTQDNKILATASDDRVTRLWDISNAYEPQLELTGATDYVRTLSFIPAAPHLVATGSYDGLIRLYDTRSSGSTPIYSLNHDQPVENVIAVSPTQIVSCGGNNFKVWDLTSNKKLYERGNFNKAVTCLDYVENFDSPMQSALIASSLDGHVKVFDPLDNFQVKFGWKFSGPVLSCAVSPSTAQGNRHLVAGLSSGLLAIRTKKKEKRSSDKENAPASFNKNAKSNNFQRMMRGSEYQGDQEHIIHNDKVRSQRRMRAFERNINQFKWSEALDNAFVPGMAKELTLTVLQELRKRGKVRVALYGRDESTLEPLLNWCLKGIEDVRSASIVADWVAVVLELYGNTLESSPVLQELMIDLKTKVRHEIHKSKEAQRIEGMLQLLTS
# U3 small nucleolar RNA-associated protein 16, sequence (Q08492 whole entry): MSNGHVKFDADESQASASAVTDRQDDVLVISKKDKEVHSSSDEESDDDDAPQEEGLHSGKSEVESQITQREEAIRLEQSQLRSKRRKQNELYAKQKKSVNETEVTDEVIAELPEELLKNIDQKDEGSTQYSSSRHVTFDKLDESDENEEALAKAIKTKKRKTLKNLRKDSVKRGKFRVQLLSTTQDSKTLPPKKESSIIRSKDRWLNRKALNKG
substance,measurement,setting,value
"U3 small nucleolar RNA-associated protein 13, Q05946",listed as a hit,[1],yes
"U3 small nucleolar RNA-associated protein 21, Q06078",listed as a hit,[1],yes
"U3 small nucleolar RNA-associated protein 5, Q04177",listed as a hit,[2],yes
"NET1-associated nuclear protein 1, Q02931",listed as a hit,[2],yes
"Nucleolar complex protein 4, Q06512",listed as a hit,[3],yes
"Periodic tryptophan protein 2, P25635",listed as a hit,[4],yes
"Ribosomal RNA-processing protein 7, P25368",listed as a hit,[5],yes
"U3 small nucleolar ribonucleoprotein protein IMP3, P32899",listed as a hit,[6],yes
"Golgi to ER traffic protein 4, Q12125",listed as a hit,[7],yes
"U3 small nucleolar RNA-associated protein 6, Q02354",listed as a hit,[8],yes
